Most compounds without a hit are left out; they make up all but 10% or so of the library.
BAZ2B inh – blocks human BAZ2B; Potency, µM (series often up to 114 µM), without a hit: at the top dose activity change, negative = inhibition, hits mostly inhibitors; Q9UIF8; 4.4% of 360,000 active; AlphaScreen BAZ2B-H3K14Ac peptide displacement; note: potency is the fitted concentration of half-maximal effect; % is set by controls: 0 for no effect and ±100 for the full control effect; nearly all actives have a fitted effect of over 60% in size
Target sequence (Q9UIF8 whole entry, looked up): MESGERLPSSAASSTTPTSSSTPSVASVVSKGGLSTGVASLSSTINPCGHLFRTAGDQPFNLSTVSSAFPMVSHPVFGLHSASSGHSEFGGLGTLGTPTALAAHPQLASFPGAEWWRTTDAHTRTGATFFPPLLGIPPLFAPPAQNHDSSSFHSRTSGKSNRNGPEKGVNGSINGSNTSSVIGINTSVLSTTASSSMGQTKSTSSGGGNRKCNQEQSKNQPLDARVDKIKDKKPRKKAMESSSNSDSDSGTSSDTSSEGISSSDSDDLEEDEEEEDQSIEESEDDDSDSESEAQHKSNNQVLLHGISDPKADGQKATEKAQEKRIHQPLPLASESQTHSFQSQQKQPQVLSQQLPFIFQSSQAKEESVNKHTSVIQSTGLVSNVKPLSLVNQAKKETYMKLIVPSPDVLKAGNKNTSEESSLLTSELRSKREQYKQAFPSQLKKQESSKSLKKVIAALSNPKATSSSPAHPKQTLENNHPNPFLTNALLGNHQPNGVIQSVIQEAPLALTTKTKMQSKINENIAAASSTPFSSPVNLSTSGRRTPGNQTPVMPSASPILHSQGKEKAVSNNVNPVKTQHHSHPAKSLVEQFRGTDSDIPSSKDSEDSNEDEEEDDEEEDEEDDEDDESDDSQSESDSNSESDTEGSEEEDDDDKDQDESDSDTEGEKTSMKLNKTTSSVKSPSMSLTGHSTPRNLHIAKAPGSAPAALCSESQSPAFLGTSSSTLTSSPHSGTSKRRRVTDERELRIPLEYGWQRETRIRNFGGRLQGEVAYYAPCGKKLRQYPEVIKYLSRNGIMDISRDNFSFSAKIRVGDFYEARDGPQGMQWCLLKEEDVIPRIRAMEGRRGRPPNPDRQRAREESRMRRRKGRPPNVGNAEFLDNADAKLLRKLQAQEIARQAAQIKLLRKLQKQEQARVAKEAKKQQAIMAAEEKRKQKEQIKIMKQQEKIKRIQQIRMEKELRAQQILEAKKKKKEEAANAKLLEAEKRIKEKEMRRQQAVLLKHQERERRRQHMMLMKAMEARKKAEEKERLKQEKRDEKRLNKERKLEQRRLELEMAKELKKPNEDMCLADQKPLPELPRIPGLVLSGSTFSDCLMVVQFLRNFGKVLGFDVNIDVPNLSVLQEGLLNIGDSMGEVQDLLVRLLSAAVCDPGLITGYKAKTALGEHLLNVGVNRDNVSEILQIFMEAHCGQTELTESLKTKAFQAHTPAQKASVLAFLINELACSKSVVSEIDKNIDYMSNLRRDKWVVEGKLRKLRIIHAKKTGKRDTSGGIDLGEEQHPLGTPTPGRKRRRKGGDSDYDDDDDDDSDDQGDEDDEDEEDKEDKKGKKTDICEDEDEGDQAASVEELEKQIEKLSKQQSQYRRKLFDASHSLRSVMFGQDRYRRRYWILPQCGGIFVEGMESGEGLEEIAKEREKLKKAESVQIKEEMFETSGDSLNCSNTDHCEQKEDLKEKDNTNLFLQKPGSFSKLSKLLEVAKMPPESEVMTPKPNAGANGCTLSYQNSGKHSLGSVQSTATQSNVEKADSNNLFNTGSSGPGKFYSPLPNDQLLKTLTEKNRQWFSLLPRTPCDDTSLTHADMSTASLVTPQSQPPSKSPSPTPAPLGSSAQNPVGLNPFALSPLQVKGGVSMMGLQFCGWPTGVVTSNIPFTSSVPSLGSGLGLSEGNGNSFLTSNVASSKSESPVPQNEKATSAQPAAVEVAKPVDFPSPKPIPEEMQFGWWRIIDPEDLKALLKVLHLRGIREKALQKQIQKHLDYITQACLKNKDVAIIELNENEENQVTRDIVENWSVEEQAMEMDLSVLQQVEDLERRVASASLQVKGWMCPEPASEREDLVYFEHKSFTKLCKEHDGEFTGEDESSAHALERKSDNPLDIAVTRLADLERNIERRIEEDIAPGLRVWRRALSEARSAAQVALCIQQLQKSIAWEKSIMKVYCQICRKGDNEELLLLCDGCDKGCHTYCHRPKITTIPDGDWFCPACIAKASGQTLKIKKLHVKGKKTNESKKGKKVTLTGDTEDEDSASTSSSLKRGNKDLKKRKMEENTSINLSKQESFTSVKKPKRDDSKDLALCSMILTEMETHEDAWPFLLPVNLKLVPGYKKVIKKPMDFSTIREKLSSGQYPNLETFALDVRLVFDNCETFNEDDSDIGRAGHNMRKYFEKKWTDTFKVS
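BAZ2B 50 nM plus b-H3(5-23)K14Ac 50 nM, PBS pH 7.4/0.01% Tween-20, 30 min RT; compound added (max 110 uM), 30 min RT; streptavidin donor/Ni-chelate acceptor beads 10 ug/mL final, 20 min dark; AlphaScreen read.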
G9a inh – G9a (human) methyltransferase inhibition | Potency, µM (doses to about 102 µM), inactives show at the top dose activity, negative = inhibition, hits mostly inhibitors | 8.8% of 350,000 active | Q96KQ7 | G9a H3K9 monomethylation, AlphaScreen, 2 h | AID 504332; note: potency is the fitted concentration of half-maximal effect; % is set by controls: 0 for no effect and ±100 for the full control effect; nearly all actives have a fitted effect of over 75% in size
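Chemiluminescent proximity detection of H3K9 monomethylation, read after 10 min bead incubation in the dark. Reaction: 20 nM G9a, 500 nM biotin-H3K9 peptide, 20 uM SAM cofactor, 2 h, room temperature, following 15 min enzyme-compound preincubation.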
JMJD2A Tudor inh – blocks the human JMJD2A Tudor domain | AlphaScreen JMJD2A-Tudor / H3K4me3 peptide binding | Potency, µM (doses to about 114 µM), for inactives: at the top dose activity change, negative = inhibition, hits mostly inhibitors | 4.4% of 390,000 active; note: potency is the fitted concentration of half-maximal effect; % is set by controls: 0 for no effect and ±100 for the full control effect; nearly all actives have a fitted effect of over 50% in size
HP1b binding inh – inhibitors of HP1-beta chromodomain binding to methylated histone tails; P83916; AlphaScreen HP1-beta / biotin-H3K9me3 peptide binding; Potency, µM (top dose mostly 114 µM), without a hit: at the top dose activity change, negative = inhibition, most hits filed as inhibitors; 0.56% of 390,000 active; note: potency is the fitted concentration of half-maximal effect; nearly all actives have a fitted effect of over 70% in size
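AlphaScreen: HP1-beta (50 nM) preformed 30 min with biotin-H3(1-18)K9me3 peptide (50 nM) in PBS pH 7.4, 0.01% Tween-20. Compound added for 30 min at RT, then streptavidin donor/nickel chelate acceptor beads (10 ug/mL) for 30 min.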
CtBP-E1A inh – CtBP/E1A binding inhibition; AlphaScreen GST-E1A/His-CtBP binding, 1536-well; hits give low values; activity change, % (test concentration not listed); 0.49% of 340,000 active; AID 651724; in the data active = activity change below about -65%; inconclusive = mostly about -30% to -63%; note: % is set by controls: 0 for no effect and ±100 for the full control effect
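Steps: dispense buffer (Tris pH 8.0, NaCl 300 mM, TCEP 1 mM, BSA, Tween 20); add 5X protein mix (GST-E1A, His-CtBP, 125 nM each); pin 23 nL compound; 2 h at 37 °C, dark; add 5X beads (50 ug/mL); 1 h; read.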
Six1-Eya2 blk – blocks human Six1 binding to Eya2 | Q15475+O00167 | AlphaScreen GST-Six1/His-Eya2 binding, biochemical; hits give low values | activity change, % (concentration not given with the values) | 0.56% of 360,000 active; in the data active = activity change below about -65%; inconclusive = mostly about -30% to -63%; note: % is set by controls: 0 for no effect and ±100 for the full control effect
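AlphaScreen luminescence read after one hour at 37 °C in darkness. Pin-transferred compounds met GST-Six1 and His-Eya2 protein (5X stock 250 nM/500 nM) plus glutathione donor and Ni-chelate acceptor beads (5X, 50 ug/mL).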
The depositor's hits bear a star; ? = inconclusive; · = no result shown; ! = a repeat was not active; [ ] = remark or other dose. Unless noted, calls come from the whole dose curve; as a rule, active = well fitted inhibition curve with a large enough effect; inconclusive = small, poorly fitted or top-dose-only effect; inactive = no such curve, though single readings can be large or run the other way.

SMILES	BAZ2B inh	G9a inh	JMJD2A Tudor inh	HP1b binding inh	CtBP-E1A inh	Six1-Eya2 blk
CSc1nsc(SC)c1C(=O)O	-4.2%	44.7µM*	-2.1%	16.3%	3.1	2.6
O=C(CN1C(=O)COc2ccc(S(=O)(=O)N3CCOCC3)cc21)NCc1ccc(Cl)cc1	-32.1%	6.2%[59 µM]	7.3%	38.4%	·	·
Cc1ccccc1-c1nc(CS(=O)(=O)CC(=O)N2CCN(c3ccccc3)CC2)c(C)o1	?	?	-27.9%	0.9%	·	·
CN(Cc1ccccn1)C(=O)CC1C(=O)NCCN1Cc1ccc(F)cc1Cl (stereo not given)	56.2µM*	·	?	13.5%	-5.1	-6.0
Cc1cc(C)c(C(=O)N2CCCC(Nc3ccc(F)cc3)C2)o1 (stereo not given)	?	79.4µM*	-26.4%	4.4%	-5.1	-10.2
CCN(CC)C1CC(=O)N(c2cccc(Cl)c2)C1=O (stereo not given)	-5.0%	8.91µM*	-6.9%	31.2%	0.0	-4.7
CCOc1cc(/C=N/n2c(C)nc3ccccc3c2=O)ccc1O	-10.7%	5.0%	-14.8%	-31.3%	1.0	4.7
COc1cccc(/C=N/Nc2nn3cnnc3c3ccccc23)c1	-2.6%	-30.2%	-10.3%	21.7%	-78.9*	-71.2*
NC(c1ccccc1)c1ccncc1 (stereo not given)	?	44.7µM*	3.7%	29.1%	·	-0.8
CC1(C)SC(=S)N(NC(=O)Nc2ccccc2)C1N(O)C(=O)Nc1cccc2ccccc12 (stereo not given)	?	11.2µM*	?	25.9%	·	-15.0
CCN(CC)CCNC(=S)Nc1ccc2nc(N3CCOCC3)cc(C)c2c1	-19.9%	?	-8.7%	8.5%	·	6.7
CCOC(=O)C1=C(CN2CCN(c3cc(C)ccc3C)CC2)NC(=O)NC1c1ccccc1 (stereo not given)	-33.4%	?	?	-15.8%	·	·
O=c1/c(=C\c2ccc(O)cc2)sc2nc(-c3ccccc3)c(-c3ccccc3)n12	?	?	-18.4%[11.4 µM]	49.9%	-15.2	1.8
COc1ccc(Br)c(C(=O)Nc2cc3c(cc2N2CCCCC2)n(C)c(=O)c(=O)n3C)c1	-16.2%	-32.7%[59 µM]	-20.2%	2.9%	·	·
Cc1ccc(C2CC2c2n[nH]c(=S)n2-c2ccc(Cl)cc2)cc1 (stereo not given)	-35.1%	22.4µM*	-14.1%	-5.1%	-7.3	-11.2
COc1ccc(S(=O)(=O)NCCc2csc3nc(-c4cccc(C)c4)nn23)cc1F	?	5.7%[59 µM]	-16.6%	35.6%	·	·
CC(C)CC(CO)N1CCN(C(=O)c2ccc(C(C)(C)C)cc2)CCC1=O (stereo not given)	21.0%	14.2%	-7.0%	37.5%	·	1.1
CC(OC(=O)CCCN=C1NS(=O)(=O)c2ccccc21)C(=O)Nc1ccccc1[N+](=O)[O-] (stereo not given)	8.6%	?	-22.8%	6.7%	-22.1	-3.4
c1ccc(-c2csc3ncn4nnnc4c23)cc1	0.0%	-21.6%[12.7 µM]	14.1µM*	?	0.7	2.8
CC(=O)C1=C(O)C(=O)N(c2ccc(O)cc2)C1c1ccccc1 (stereo not given)	?	?	9.1%	30.1%	1.0	-0.6
CC(=O)Nc1ccc(-c2csc(NC(=O)CC(NC(C)=O)c3ccccc3)n2)cc1 (stereo not given)	-3.2%	44.7µM*	-13.0%	-17.8%	-4.7	-0.8
NC(=O)c1c(NC(=O)CN2C(=O)CCC2=O)sc2c1CCCCC2	-2.1%	15.8µM*	-12.1%	-3.5%	2.0	-1.8
O=C(CC(O)c1ccncc1)c1ccccc1O (stereo not given)	·	·	-13.1%	26.9%[57 µM]	0.0	10.1
N#Cc1ccccc1OCC(=O)OCC(=O)NC1CCS(=O)(=O)C1 (stereo not given)	2.8%	22.4%[12.7 µM]	-5.9%	39.2%	·	7.1
COc1ccc(CN2CCC2(C)C(=O)Nc2ccc(OC)c(OC)c2)cc1 (stereo not given)	·	·	·	·	2.8	2.3
SMILES	BAZ2B inh	G9a inh	JMJD2A Tudor inh	HP1b binding inh	CtBP-E1A inh	Six1-Eya2 blk
Cc1cccc(C2CN(C)CCc3c2cc(O)c(O)c3Cl)c1 (stereo not given)	-7.6%	23.8µM*	-35.3%	15.1%	-9.6	-4.3
Cn1c(C(=O)NCc2ccco2)cc2c(=O)[nH]c3ccccc3c21	-7.7%	-0.7%[59 µM]	100µM*	46.9%	-19.7	-25.0
CCOC(=O)N1CCN(C(=O)c2ccc3c(=O)n(-c4ccccc4F)c(=S)[nH]c3c2)CC1	-15.2%	50.1µM*	-11.7%	77.5%	22.4	9.9
COc1cc(OC)cc(C(=O)N2CCC(N3CCN(c4ccccc4OC)CC3)CC2)c1	50.1µM*	7.94µM*	1.12µM*	?	-3.0	-11.7
COc1ccccc1N1CCN(C(=O)c2ccc(C(C)(C)C)cc2)CC1	-3.8%	12.0%[59 µM]	3.16µM*	-25.1%	-11.5	-21.4
C(/CCc1ccccc1)=N\n1cnnc1	-1.1%	-8.1%[59 µM]	-11.3%	23.2%	1.9	9.4
O=c1oc2ccccc2cc1-c1cn2cc(Cc3ccccc3F)sc2n1	-0.1%	17.5%[59 µM]	4.5%	29.5%	·	·
Nc1nc2nn(-c3ccccc3)nc2c(=O)[nH]1	-12.1%	-3.6%[59 µM]	-4.3%	20.7%	·	?
O=C(N/N=C/c1coc2ccccc2c1=O)c1cc(Br)c(O)c(Br)c1	-38.7%	50.1µM*	-32.6%	22.6%	0.1	1.9
Cn1c(=O)[nH]c2cc3ccccc3cc21	3.7%	1.26µM*	0.0%	19.6%	4.6	-2.0
Cc1csc(=NC(=O)c2ccccc2)n1Cc1ccco1	-36.6%	?	-20.9%	-5.1%	-10.0	-12.5
NC(=O)C1CCN(S(=O)(=O)c2ccc(N3CCCCS3(=O)=O)cc2)CC1	-0.4%	8.6%[12.7 µM]	-2.3%	34.8%	·	·
O=C(NCc1ccco1)C1CCN(C(=O)N2CCOc3ccc(Cl)cc32)CC1	-32.2%	-31.7%[59 µM]	-20.4%	43.5%	·	·
COc1ccc(O)c(C2Nc3ccccc3C(=O)N2Cc2ccccc2)c1 (stereo not given)	·	·	79.4µM*	·	·	·
C=C(C)C(=O)Nc1cccc(C2=NOC3(C2)C[C@H](C(N)=O)N(C(=O)COc2ccc(Cl)cc2)C3)c1 (stereo not given in full)	6.31µM*	?	10µM*	10µM*	1.4	-20.1
COC(=O)C1=C(C(=O)OC)[C@@H]2N(C)c3ccc(OC)cc3[C@@]23C[C@@H](C(=O)OC)N(C(=O)c2ccc(Br)cc2)C3=N1	20µM*	?	12.6µM*	-23.3%	-17.5	-16.4
CC1(C(=O)NCCc2ccccc2)Cc2c(-c3ccc(C(N)=O)cc3)ccnc2O1 (stereo not given)	·	·	·	·	1.7	-0.2
COc1ccc(-c2nc3c(c(SCC(=O)Nc4cccc(O)c4)n2)Cc2c(CO)cnc(C)c2O3)cc1	?	11.2µM*!	-35.2%	12.9%[57 µM]	·	-19.0
